# Measured values: PubChem BioAssay AID588790 (National Center for Advancing Translational Sciences (NCATS), 2011)
# Screen size: about 1,200 compounds; about 85 (7%) were called active. Where a call stands in place of a potency, no number is given. The sample holds actives, similar compounds and a random draw of the others, so the mix is not that of the screen. Calls follow the shape of the full dose curve.
# Molecular target: Beta-2 adrenergic receptor (Homo sapiens) (UniProt P07550)
# Assay: qHTS assay of beta-arrestin-biased ligands of beta2-adrenergic receptor: Hit Validation with GloSensor
# Conditions: W9-Glo22F cells, GloSensor cAMP luminescence, beta2AR agonism; series mostly up to 46.1 µM
# Source text: The concept of biased agonism is an emerging concept of molecular pharmacology which proposes that seven transmembrane receptors (7TMRs) or G protein-coupled receptors (GPCRs), exist in multiple signaling conformations and complexes and that ligands (either agonists or antagonists) can induce signaling biased responses for distinct signal transduction cascades.
# Furthermore, accumulating evidence over the last decade has drawn attention to a novel function of beta-arrestins as signal transducers that scaffold various signaling molecules upon activation of 7TMRs. […] This beta-arrestin-biased signaling presumably leads to distinct physiological outcomes from those by G protein activation.
# Additionally, the active receptor conformations which […] on this beta-arrestin signaling are likely different from those activating G protein signaling
# The goal of this screening project is to discover and optimize novel beta-arrestin-biased ligands for beta2-AR signaling. A luminescent cell-based assay for beta2-AR-mediated agonism, known as the Tango assay, has been validated in which ligand binding of a recombinant beta2-AR and subsequent recruitment of a recombinant beta-arrestin lead to the release of the transcriptional activator tTA, which upregulates transcription of a tTA-responsive luciferase gene. […] After compounds were identified in this primary screen, they were tested in a counter screen that used luminescence as measure through the GloSensor reagent.
# NIH Molecular Libraries Probe Production Network [MLPCN]
# NIH Chemical Genomics Center [NCGC]
# PI: Bryan Roth (UNC) and Bob Lefkowitz (Duke)
# 2 uL of W9-Glo22F cells are dispensed into a white 1536-well plate. They are incubated overnight at 37 deg C at 5% CO2. 23 nL of compounds and controls are pinned into the wells. Then 2 uL of GloSensor is added and the plate is incubated for 10 min at room temperature.The plates are then read on the ViewLux for luminescence.
# Potency is read from the fitted curve at half-maximal effect.
# Sequence of Beta-2 adrenergic receptor (Homo sapiens) (P07550 whole entry, looked up): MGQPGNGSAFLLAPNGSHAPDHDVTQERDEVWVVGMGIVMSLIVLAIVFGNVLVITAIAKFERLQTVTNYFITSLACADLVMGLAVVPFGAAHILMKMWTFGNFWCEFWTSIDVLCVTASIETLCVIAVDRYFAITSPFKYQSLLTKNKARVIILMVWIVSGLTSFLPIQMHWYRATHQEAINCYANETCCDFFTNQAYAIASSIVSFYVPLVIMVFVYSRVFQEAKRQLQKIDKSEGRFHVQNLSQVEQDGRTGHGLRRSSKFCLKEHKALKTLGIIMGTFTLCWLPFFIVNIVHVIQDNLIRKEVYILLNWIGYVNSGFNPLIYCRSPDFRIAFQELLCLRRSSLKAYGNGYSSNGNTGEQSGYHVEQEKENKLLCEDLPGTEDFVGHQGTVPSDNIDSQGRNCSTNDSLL
row,SMILES,Potency
1,COC(=O)C1=C(c2ccc(OCc3ccccc3)cc2)C[C@@H]2CC[C@H]1N2C(=O)NCc1ccc(OC)c(OC)c1,4.11 µM (active)
2,COC(=O)C1=C(c2ccc(-c3ccccc3)c(F)c2)C[C@@H]2CC[C@H]1N2C(=O)NCc1ccco1,inactive
3,CNCC(O)c1ccc(OC(=O)C(C)(C)C)c(OC(=O)C(C)(C)C)c1 (stereo not given),0.259 µM (active)
4,COc1cccc(C(=O)C2CCCN(Cc3cccc(C)n3)C2)c1 (stereo not given),inactive
5,COC(=O)C1=C(c2ccc(F)cc2F)C[C@@H]2CC[C@H]1N2C(=O)NCCNC(C)=O,inactive
6,Clc1ccc2c(c1)C(c1ccccc1Cl)=NCc1nnc(N3CCN(CCOc4ccccc4)CC3)n1-2,inactive
7,COc1cccc(OCc2cc(C(=O)N3C[C@H]4C[C@@H](C3)c3cccc(=O)n3C4)no2)c1,inactive
8,COC(=O)C1=C(c2ccc(OCc3ccccc3)cc2)C[C@@H]2CC[C@H]1N2C(=O)NCc1cccc(C(F)(F)F)c1,inactive
9,COC(=O)C1=C(c2ccc(OCc3ccccc3)cc2)C[C@@H]2CC[C@H]1N2C(=O)NCc1cccc(OC)c1,inactive
10,O=C1NC(=O)N(Cc2ccccc2)C(=O)/C1=C/C=C/c1ccco1,inactive
11,COC(=O)C1=C(c2ccc(-c3ccccc3)c(F)c2)C[C@@H]2CC[C@H]1N2C(=O)NCCOc1ccc(OC)cc1,inactive
12,c1cncc(C2Nc3cccc4cccc(c34)N2)c1,inactive
13,COC(=O)C1=C(c2ccc(OC)c(OC)c2)C[C@@H]2CC[C@H]1N2C(=O)NCc1cccc2ccccc12,inactive
14,O=c1c2ccccc2nc(/C=C/c2ccc(O)c(O)c2)n1-c1ccccc1,32.6 µM (active)
15,OC12ONC(c3ccccn3)C1N1CCC2CC1 (stereo not given),inactive
